Experimental data from PubChem BioAssay AID1117319 (Southern Research Institute, 2015).
Values joined by “and” are separate entries in the source; they are usually repeats but may differ in a detail not shown here. Equal entries are not always repeated. Hit rate of the full screen: of about 260,000 compounds, about 1,500 (0.58%) were called active. Inconclusive results (about 5%) are left out.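 Rule for the calls: active = inhibition above a set limit at one or more doses, reproduced on every date tested; inconclusive = results disagree between test dates, or hit never tested in dose response; inactive = the rest.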 Not all results are given here. Potency and affinity values are given separately.

Target: Virion infectivity factor (Human immunodeficiency virus type 1 group M subtype B (isolate BH10)) + Virion infectivity factor (Human immunodeficiency virus type 1 group M subtype B (isolate BRU/LAI)) + Virion infectivity factor (Human immunodeficiency virus type 1 group M subtype B (isolate PCV12)) + Virion infectivity factor (Human immunodeficiency virus type 1 group M subtype B (isolate HXB2)) + DNA dC->dU-editing enzyme APOBEC-3G (Homo sapiens) (UniProt P69720+P69721+P69722+P69723+Q9HC16)
Experiment: HIV-1 Vif–A3G interaction blockers – biochemical, TR-FRET, GST-Vif 1-94, biotin-A3G peptide, dose response retest, primary screen (AID 1117319);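 note: Vif residues 1-94 fused to GST binding biotinylated APOBEC3G peptide 110-148; 0% = full assay without inhibitor and 100% = GST in place of GST-Vif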
Settings: TR-FRET GST-Vif / biotin-A3G peptide binding; active compounds read high

inhibition, inactive:
C=CCC[C@H](Cc1ccc(F)cc1)C(=O)OC[C@@H](C)NC(=O)[C@H](CC=C)CC(=O)N(CCO)Cc1ccccc1 0.83%
COc1ccc(OC)c(Nc2nc(C3CC3)nc3c2nnn3Cc2ccccc2)c1 -2.66%
COc1ccc(OC)c(-c2csc(NC(=O)c3ccc(OCC4CCCO4)cc3)n2)c1 (stereo not drawn) 6.81%
C=CCNC(=O)C1COc2ccccc2O1 (stereo not drawn) -12.5%
O=C(c1ccc(=O)[nH]c1)N1CCCc2ccccc21 0.97%
O=C(c1cccc(Br)c1)N1CCCc2ccccc21 4.68%
O=C(c1ccc(Br)cc1)N1CCCc2ccccc21 4.85%
COc1ccccc1N1CCN(C(=O)c2coc(=O)c(Br)c2)CC1 27.6%
O=C(c1ccccc1)N1CCCc2ccccc21 16.3%
O=C(NC(=S)N1CCCc2ccccc21)c1ccc(Br)cc1 -10.8%
O=C(c1coc(=O)c(Br)c1)N1CCOCC1 24.5%
O=C(NC(=S)N1CCCc2ccccc21)c1ccc(Cl)cc1 -35.9%
CSC1=C(C#N)C(c2sccc2C)CC(=O)N1 (stereo not drawn) -3.4%
C[C@@H]1CCC[C@H](C)N1Cc1nc(Cc2ccccc2Cl)no1 -1.65%
Oc1cccc(/C=N/n2c(C3CCCCC3)n[nH]c2=S)c1 2.47%
CC(=O)c1c(C)[nH]c(C(=O)CSc2ccc(F)cc2)c1C 29.5%
CCOC(=O)N1CCN(C(=O)C2CCCCC2)CC1 -1.05%
CCOc1ccsc1C(=O)OC 5.88%
CC1(C)CC(=O)C(C=NCCO)=C(O)C1 -1.68%
O=C(CNC(=O)c1ccc(Cl)cc1)OCN1C(=O)c2ccccc2C1=O -9.8%
CCC(C)(C)n1nnnc1C(c1ccc2ncccc2c1)N1CCN(c2nc3ccccc3s2)CC1 (stereo not drawn) -9.25% and 0.75%
CCC(C)(C)n1nnnc1C(c1ccc2ncccc2c1)N1CCCCCC1 (stereo not drawn) 2.63%
CCOC(=O)C(=O)NC(C)c1ccccc1 (stereo not drawn) 1.23%
N#CC(C#N)=C1C(=O)N(CCN2CCOCC2)c2ccccc21 19.1%
COc1cc(CNCCc2ccccc2)ccc1OCc1ccc(Cl)nc1 2.97%
COc1ccc(CCNCc2ccc(OCc3ccc(Cl)nc3)c(OC)c2)cc1OC 5.39%
CCOc1cccc2sc(N(CCCN(C)C)C(=O)c3ccc(S(=O)(=O)N4CCCCCC4)cc3)nc12 -5.19%
O=C(Nc1ccc(NS(=O)(=O)c2ccccc2)cc1)c1ccccc1Cl 9.4%
CCc1ccccc1NC(=O)Nc1ccc2c(c1)OCO2 -3.87%
Cn1cccc1C(=O)NC(=O)COC(=O)C12CC3CC(CC(O)(C3)C1)C2 9.63%
Cn1cccc1C(=O)NC(=O)COC(=O)CC12CC3CC(CC(C3)C1)C2 -0.55%
COc1ccc(Br)cc1/C=N/NC(=O)c1cccnc1 4.05%
O=C(O)C(Cc1ccccc1)N1C(=O)/C(=C/c2ccccc2)SC1=S (stereo not drawn) -5.34%
O=C(O)C(Cc1ccccc1)N1C(=O)/C(=C/c2cccs2)SC1=S (stereo not drawn) 24.3%
O=C(O)CCN1C(=O)/C(=C/c2ccc(-c3nc4ccccc4s3)o2)SC1=S 1.36%
O=C(O)CCN1C(=O)/C(=C\c2ccc(-c3nc4ccccc4s3)o2)SC1=S 32.3%
O=C(O)CN1C(=O)/C(=C/C=C/c2ccccc2)SC1=S 5.16%
CCC(C(=O)O)N1C(=O)/C(=C/C(C)=C/c2ccccc2)SC1=S (stereo not drawn) -2.68%
CCOc1cc(C2NC(=O)NC(C)=C2C(=O)OCc2ccccc2)ccc1O (stereo not drawn) 0.18%
CCOC(=O)N1CCN(Cc2nc3c(c(=O)[nH]c(=O)n3C)n2Cc2ccccc2C)CC1 23.6%
O=C(CNC(=O)c1ccccc1)Nc1ccsc1C(=O)O -11.3%
COc1ccc(Cc2noc(CN3CCNC(=O)CC3)n2)cc1OC 3.31%
O=c1c2nnn(Cc3ccccc3)c2ncn1C/C=C/c1ccccc1 -0.52%
CC(=O)c1ccc2c3c(ccc([N+](=O)[O-])c13)CC2 -4.85%
Nc1ccc2c3c(ccc([N+](=O)[O-])c13)CC2 -1.18%
Cc1nnc(SCCn2c(N3CCCCC3)nc3c2c(=O)[nH]c(=O)n3C)s1 0.62%
COc1ccccc1CNC(=O)CCn1c(=O)oc2ccccc21 0.68%
CCOc1ccccc1CNC(=O)Cn1c(=O)oc2ccccc21 72.4%
O=C(Nc1ccccc1N1CCOCC1)c1ccc2c(c1)OCCO2 -3.74%
CC(OC(=O)/C=C/c1ccc2ccccc2n1)C(=O)N(C)c1ccccc1 (stereo not drawn) 1.44%
Cc1ccc(Cn2nnnc2CN2CCC(O)(c3ccccc3F)CC2)cc1 20%
CCCCCCCCCCCCC(=O)CCCCC(=O)O -6.1%
CCCCCCCCS(=O)CCC(=O)O (stereo not drawn) 11.3%
O=C1CC(N2CCN(c3ccc(C(=O)c4ccc(F)cc4)cc3)CC2)C(=O)N1 (stereo not drawn) 28.2%
CC(C)(C)NC(=O)c1sccc1C(=O)O 9.39%
Cc1ccc(C)n1-c1ccsc1C(=O)CC#N 22.9%
O=C(CNC(=O)c1cccc(Cl)c1)NCCCSc1ccccc1 -1.26%
Nc1nc(N)c2cc(Sc3ccc(Cl)cc3)ccc2n1 -22.4%
Cc1cc(-c2ccccc2)n(-c2ccccc2)n1 3.24%
Cc1cc(-c2ccco2)n(CC(=O)O)n1 5.45%
COc1ccc(NC(=S)NCCc2ccccc2)c(OC)c1 18.1%
COc1ccc(NC(=S)NCCc2c[nH]c3ccccc23)c(OC)c1 20.9%
COc1cc(OC)cc(C(=O)N2CCCC(c3nc(-c4ccc(C)o4)no3)C2)c1 (stereo not drawn) 32.4%
